Data taken from PubChem BioAssay AID1159580 (chemical genetic matrix, 2015).
Where “and” joins values, the source holds several entries; their conditions need not be identical. Equal entries are not always repeated. About 2,000 (36%) of roughly 5,500 compounds were called active. About 18% were inconclusive and are not listed. Rule as the data show it: active = normalized growth mostly below about 0.91 (no sharp cut-off); inconclusive = no clear call, values can overlap the other calls; inactive = mostly above about 0.92. Some of the results follow.

Test: chemical genetic growth profiling, strain panel (AID 1159580);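 also: tested at 20 µM; growth read once vehicle control cultures reached saturation at 30 °C; 1 = growth at the plate median or of vehicle wells; lower values mean less growth of the strain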
Conditions: growth OD
[1] = S. cerevisiae deletion strains, locus YAR019C, strain CDC15, stronger effect = lower value
[2] = S. cerevisiae deletion strains, locus YBL105C, strain PKC1, stronger effect = lower value
[3] = S. cerevisiae deletion strains, locus YBR135W, strain CKS1, stronger effect = lower value
[4] = S. cerevisiae deletion strains, locus YBR136W, strain MEC1, stronger effect = lower value
[5] = S. cerevisiae deletion strains, locus YBR160W, strain CDC28, stronger effect = lower value
[6] = S. cerevisiae deletion strains, locus YDL017W, strain CDC7, stronger effect = lower value
[7] = S. cerevisiae deletion strains, locus YDL028C, strain MPS1, stronger effect = lower value
[8] = S. cerevisiae deletion strains, locus YDL101C, strain DUN1, stronger effect = lower value
[9] = S. cerevisiae deletion strains, locus YDL108W, strain KIN28, stronger effect = lower value
[10] = S. cerevisiae deletion strains, locus YDL132W, strain cdc53, stronger effect = lower value
[11] = S. cerevisiae deletion strains, locus YDL214C, strain PRR2, stronger effect = lower value
[12] = S. cerevisiae deletion strains, locus YDR052C, strain DBF4, stronger effect = lower value
[13] = S. cerevisiae deletion strains, locus YDR054C, strain cdc34, stronger effect = lower value
[14] = S. cerevisiae deletion strains, locus YDR226W, strain ADK1, stronger effect = lower value
[15] = S. cerevisiae deletion strains, locus YDR477W, strain SNF1, stronger effect = lower value
[16] = S. cerevisiae deletion strains, locus YER123W, strain YCK3, stronger effect = lower value
[17] = S. cerevisiae deletion strains, locus YER133W, strain GLC7, stronger effect = lower value
[18] = S. cerevisiae deletion strains, locus YFL009W, strain cdc4, stronger effect = lower value
[19] = S. cerevisiae deletion strains, locus YFL029C, strain CAK1, stronger effect = lower value
[20] = S. cerevisiae deletion strains, locus YFR003C, strain YPI1, stronger effect = lower value
[21] = S. cerevisiae deletion strains, locus YFR019W, strain FAB1, stronger effect = lower value
[22] = S. cerevisiae deletion strains, locus YFR028C, strain CDC14, stronger effect = lower value
[23] = S. cerevisiae deletion strains, locus YGR040W, strain KSS1, stronger effect = lower value
[24] = S. cerevisiae deletion strains, locus YGR052W, strain FMP48, stronger effect = lower value
[25] = S. cerevisiae deletion strains, locus YGR092W, strain DBF2, stronger effect = lower value
[26] = S. cerevisiae deletion strains, locus YHR030C, strain SLT2, stronger effect = lower value
[27] = S. cerevisiae deletion strains, locus YHR079C, strain IRE1, stronger effect = lower value
[28] = S. cerevisiae deletion strains, locus YHR082C, strain KSP1, stronger effect = lower value
[29] = S. cerevisiae deletion strains, locus YHR205W, strain SCH9, stronger effect = lower value
[30] = S. cerevisiae deletion strains, locus YIL147C, strain SLN1, stronger effect = lower value
[31] = S. cerevisiae deletion strains, locus YJL095W, strain BCK1, stronger effect = lower value
[32] = S. cerevisiae deletion strains, locus YJL128C, strain PBS2, stronger effect = lower value
[33] = S. cerevisiae deletion strains, locus YJL157C, strain FAR1, stronger effect = lower value
[34] = S. cerevisiae deletion strains, locus YJR016C, strain ILV3, stronger effect = lower value
[35] = S. cerevisiae deletion strains, locus YJR066W, strain TOR1 (second series), stronger effect = lower value
[36] = S. cerevisiae deletion strains, locus YJR066W, strain TOR1, stronger effect = lower value
[37] = S. cerevisiae deletion strains, locus YKL048C, strain ELM1, stronger effect = lower value
[38] = S. cerevisiae deletion strains, locus YKL067W, strain YNK1, stronger effect = lower value
[39] = S. cerevisiae deletion strains, locus YKL101W, strain HSL1, stronger effect = lower value
[40] = S. cerevisiae deletion strains, locus YKL193C, strain SDS22, stronger effect = lower value
[41] = S. cerevisiae deletion strains, locus YKL203C, strain TOR2, stronger effect = lower value
[42] = S. cerevisiae deletion strains, locus YLR113W, strain HOG1, stronger effect = lower value
[43] = S. cerevisiae deletion strains, locus YLR133W, strain CKI1, stronger effect = lower value
[44] = S. cerevisiae deletion strains, locus YLR403W, strain SFP1, stronger effect = lower value
[45] = S. cerevisiae deletion strains, locus YML070W, strain DAK1, stronger effect = lower value
[46] = S. cerevisiae deletion strains, locus YMR001C, strain CDC5, stronger effect = lower value
[47] = S. cerevisiae deletion strains, locus YMR205C, strain PFK2 (second series), stronger effect = lower value
[48] = S. cerevisiae deletion strains, locus YMR277W, strain FCP1, stronger effect = lower value
[49] = S. cerevisiae deletion strains, locus YNL006W, strain LST8, stronger effect = lower value
[50] = S. cerevisiae deletion strains, locus YNL020C, strain ARK1, stronger effect = lower value
[51] = S. cerevisiae deletion strains, locus YNL161W, strain CBK1, stronger effect = lower value
[52] = S. cerevisiae deletion strains, locus YNL183C, strain NPR1, stronger effect = lower value
[53] = S. cerevisiae deletion strains, locus YNL207W, strain RIO2, stronger effect = lower value
[54] = S. cerevisiae deletion strains, locus YNL307C, strain MCK1 (second series), stronger effect = lower value
[55] = S. cerevisiae deletion strains, locus YOL078W, strain AVO1, stronger effect = lower value
[56] = S. cerevisiae deletion strains, locus YOL136C, strain PFK27, stronger effect = lower value
[57] = S. cerevisiae deletion strains, locus YOR061W, strain CKA2, stronger effect = lower value
[58] = S. cerevisiae deletion strains, locus YOR119C, strain RIO1, stronger effect = lower value
[59] = S. cerevisiae deletion strains, locus YOR231W, strain MKK1, stronger effect = lower value
[60] = S. cerevisiae deletion strains, locus YOR329C, strain SCD5, stronger effect = lower value
[61] = S. cerevisiae deletion strains, locus YPL031C, strain PHO85, stronger effect = lower value
[62] = S. cerevisiae deletion strains, locus YPL153C, strain RAD53, stronger effect = lower value
[63] = S. cerevisiae deletion strains, locus YPL204W, strain HRR25, stronger effect = lower value
[64] = S. cerevisiae deletion strains, locus YPL209C, strain IPL1, stronger effect = lower value
[65] = S. cerevisiae deletion strains, locus YPL256C, strain CLN2, stronger effect = lower value
[66] = S. cerevisiae deletion strains, locus YPR025C, strain CCL1, stronger effect = lower value
[67] = S. cerevisiae deletion strains, locus YPR106W, strain ISR1, stronger effect = lower value
[68] = S. cerevisiae deletion strains, locus YPR111W, strain DBF20, stronger effect = lower value
[69] = S. cerevisiae deletion strains, strain NNK1, stronger effect = lower value
[70] = S. cerevisiae deletion strains, strain TSCII, stronger effect = lower value

Measured: normalized growth

N#C/C(=N/Nc1ccc(C(F)(F)F)cc1)C(=O)C1CC1
0.482 (active) and 1.02 (inactive): [26]
inactive: S. cerevisiae deletion strains, locus YAL013W, strain DEP1, stronger effect = lower value 0.942 | [1] 0.952 | [2] 0.947 | [3] 0.941 | [4] 0.942 | [5] 0.942 | S. cerevisiae deletion strains, locus YBR229C, strain ROT2, stronger effect = lower value 0.96 | S. cerevisiae deletion strains, locus YCL061C, strain MRC1, stronger effect = lower value 0.978 | [6] 0.953 | [7] 0.938 | [8] 0.976 and 0.966 | [9] 0.937 | [10] 0.937 | [11] 0.904 | [12] 0.953 | [13] 0.95 | S. cerevisiae deletion strains, locus YDR150W, strain NUM1, stronger effect = lower value 0.928 | [14] 0.97 | [15] 0.932 | [16] 0.88 | [17] 0.93 | [18] 0.942 | [19] 0.945 | [20] 0.95 | [21] 0.92 | [22] 0.964 | [23] 0.905 | [24] 0.922 | S. cerevisiae deletion strains, locus YGR078C, strain PAC10, stronger effect = lower value 0.957 | [25] 0.855 | S. cerevisiae deletion strains, locus YGR229C, strain SMI1, stronger effect = lower value 0.948 | [27] 0.958 | [28] 0.989 | S. cerevisiae deletion strains, locus YHR087W, strain rtc3, stronger effect = lower value 0.951 | [29] 0.889 | [30] 0.941 | [31] 0.913 | [32] 0.924 | [33] 0.94 | S. cerevisiae deletion strains, locus YJL187C, strain SWE1, stronger effect = lower value 0.98 | [34] 0.931 | S. cerevisiae deletion strains, locus YJR043C, strain POL32, stronger effect = lower value 0.952 | [35] 0.897 | [36] 0.997 | S. cerevisiae deletion strains, locus YJR075W, strain HOC1, stronger effect = lower value 0.975 | [37] 0.928 | [38] 0.904 | [39] 0.874 | [40] 0.943 | [41] 0.996 | S. cerevisiae deletion strains, locus YLR058C, strain SHM2 (second series), stronger effect = lower value 0.975 | [43] 0.909 | [44] 0.898 | [45] 0.895 | [46] 0.95 | [47] 0.917 | S. cerevisiae deletion strains, locus YMR219W, strain ESC1, stronger effect = lower value 0.986 | S. cerevisiae deletion strains, locus YMR263W, strain SAP30, stronger effect = lower value 0.956 | [48] 0.937 | [49] 0.947 | [50] 0.914 | S. cerevisiae deletion strains, locus YNL128W, strain TEP1, stronger effect = lower value 0.956 | S. cerevisiae deletion strains, locus YNL153C, strain GIM3, stronger effect = lower value 0.981 | [51] 0.949 | [52] 0.941 | [53] 0.95 | S. cerevisiae deletion strains, locus YNL222W, strain SSU72, stronger effect = lower value 0.947 | S. cerevisiae deletion strains, locus YNL298W, strain CLA4 (second series), stronger effect = lower value 0.842 | [54] 0.905 | S. cerevisiae deletion strains, locus YNL322C, strain KRE1, stronger effect = lower value 0.981 | [55] 0.936 | [56] 0.866 | [57] 0.926 | [58] 0.973 | [59] 0.89 | [60] 0.958 | [61] 0.922 | S. cerevisiae deletion strains, locus YPL055C, strain LGE1, stronger effect = lower value 0.83 | [62] 0.929 | [63] 0.894 | [64] 0.955 | [65] 0.977 | [66] 0.95 | [67] 0.951 | [68] 0.912 | S. cerevisiae deletion strains, locus YPR135W, strain CTF4, stronger effect = lower value 0.829 | [69] 0.971 | [70] 0.947 | S. cerevisiae strains, strain wild type, stronger effect = lower value 0.943
active: S. cerevisiae deletion strains, locus YDL134C, strain PPH21, stronger effect = lower value 0.791 | S. cerevisiae deletion strains, locus YEL061C, strain CIN8, stronger effect = lower value 0.857 | S. cerevisiae deletion strains, locus YLR039C, strain RIC1, stronger effect = lower value 0.565 | S. cerevisiae deletion strains, locus YLR085C, strain ARP6, stronger effect = lower value 0.503 | [42] 0.835 | S. cerevisiae deletion strains, locus YLR262C, strain YPT6, stronger effect = lower value 0.68 | S. cerevisiae deletion strains, locus YML094W, strain GIM5, stronger effect = lower value 0.841 | S. cerevisiae deletion strains, locus YMR307W, strain GAS1, stronger effect = lower value 0.535 | S. cerevisiae deletion strains, locus YNR030W, strain Alg12, stronger effect = lower value 0.773 | S. cerevisiae deletion strains, locus YPL241C, strain CIN2, stronger effect = lower value 0.76

N#CC(C#N)=NNc1cc(C(F)(F)F)ccc1OCC(F)(F)F
inactive: [1] 0.913 | [2] 0.927 | [3] 0.917 | [4] 0.894 | [5] 0.906 | [6] 0.953 | [7] 0.917 | [8] 0.911 | [9] 0.911 | [12] 0.913 | [13] 0.893 | [18] 0.919 | [19] 0.921 | [20] 0.975 | [22] 0.912 | [25] 0.818 | [27] 0.831 | [29] 0.814 | [30] 0.966 | [31] 0.533 | [32] 0.888 | [33] 0.814 | [34] 0.947 | [37] 0.88 | [38] 0.739 | [39] 0.787 | [40] 0.9 | [43] 0.868 | [44] 0.811 | [46] 0.9 | [47] 0.889 | [49] 0.976 | [50] 0.917 | [51] 0.899 | [53] 0.923 | [54] 0.734 | [55] 0.904 | [56] 0.693 | [57] 0.86 | [59] 0.782 | [60] 0.978 | [61] 0.703 | [62] 0.679 | [63] 0.688 | [64] 0.928 | [66] 0.923 | [67] 0.932 | [68] 0.895 | [69] 0.957
active: [10] 0.891 | [11] 0.611 | [14] 0.891 | [15] 0.572 | [16] 0.398 | [17] 0.459 | [21] 0.691 | [23] 0.611 | [24] 0.428 | [26] 0.445 | [28] 0.543 | [35] 0.437 | [36] 0.458 | [41] 0.71 | [42] 0.32 | [45] 0.623 | [48] 0.871 | [52] 0.329 | [58] 0.45 | [65] 0.33 | [70] 0.858
